Compounds without any hit were thinned out: in the full panel of roughly 83,000, 20% have a hit.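 Activity criterion: percent growth below 10, measured after cells in 96-well plates were exposed to a single compound concentration for 48 hours.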 Active and inactive are the calls of the source.
Tests used:
Test in all cases: NCI-60 one-dose screen, 48 h (100 = growth as untreated, 0 = no growth, -100 = all killed)
Settings in all cases: 10 µM unless noted
T-47D breast = test system: T-47D breast
BT-549 breast = test system: BT-549 breast
MDA-MB-435 melanoma = test system: MDA-MB-435 melanoma
SW-620 colon = test system: SW-620 colon
MCF7 breast = test system: MCF7 breast
HCT-116 colon = test system: HCT-116 colon
HCC-2998 colon = test system: HCC-2998 colon
KM12 colon = test system: KM12 colon

Measured: growth

COc1ccc2c(c1)O/C(=C/c1ccc(OCC(=O)Nc3ccc(S(N)(=O)=O)cc3)cc1)C2=O
inactive: T-47D breast 97.2% | BT-549 breast 99.6% | MDA-MB-435 melanoma 103% | SW-620 colon 107% | MCF7 breast 104% | HCT-116 colon 95.2% | HCC-2998 colon 105% | KM12 colon 99.5%

Nc1nccc2c1ccn2-c1ccc(NC(=O)c2ccc(N3CCOCC3)c(C(F)(F)F)c2)cc1
active: MDA-MB-435 melanoma -8.07% | SW-620 colon -32.8% | MCF7 breast -18.2% | HCT-116 colon 4.53% | KM12 colon -41.4%
inactive: T-47D breast 39% | BT-549 breast 26.5% | HCC-2998 colon 39.1%

COC1OCC(OS(=O)(=O)c2ccc(C)cc2)C(OC(=O)c2ccccc2)C1OC(=O)c1ccccc1 (configuration not stated)
inactive: T-47D breast 44.4% | BT-549 breast 39.1% | SW-620 colon 19.5% | MCF7 breast 22.6% | HCT-116 colon 32.4% | HCC-2998 colon 56.9% | KM12 colon 30.7%
active: MDA-MB-435 melanoma -5.87%

CN(C)c1ccc(/C=N/n2c(-c3cc(F)c(Cl)cc3Cl)nn(CN3CCOCC3)c2=S)cc1
inactive: T-47D breast 94.1% | BT-549 breast 91.3% | MDA-MB-435 melanoma 80.7% | SW-620 colon 109% | MCF7 breast 118% | HCT-116 colon 92.6% | HCC-2998 colon 111% | KM12 colon 102%

O=[N+]([O-])c1ccc(NS(=O)(=O)c2cc(Cl)ccc2Cl)c2ccccc12
inactive: T-47D breast 56% | BT-549 breast 48% | MDA-MB-435 melanoma 52.3% | SW-620 colon 64.4% | MCF7 breast 46.4% | HCT-116 colon 45% | HCC-2998 colon 32.2% | KM12 colon 40.5%

C[C@]12O[C@H]1[C@H](O)c1c(cc(O)c3c1C(=O)c1cccc(O)c1-3)C2=O
inactive: T-47D breast 100% | BT-549 breast 95.5% | MDA-MB-435 melanoma 104% | SW-620 colon 113% | MCF7 breast 97.9% | HCT-116 colon 93.4% | HCC-2998 colon 112% | KM12 colon 103%

Cc1[nH]n(C(=O)c2ccncc2)c(=O)c1N=Nc1ccc(S(=O)(=O)Nc2ccncn2)cc1
inactive: T-47D breast 113% | BT-549 breast 127% | MDA-MB-435 melanoma 117% | SW-620 colon 108% | MCF7 breast 102% | HCT-116 colon 92.6% | HCC-2998 colon 113% | KM12 colon 109%

Nn1c(CN2CCN(c3cc4c(cc3F)c(=O)c(C(=O)O)cn4C3CC3)CC2)n[nH]c1=S
inactive: T-47D breast 98.3% | BT-549 breast 112% | MDA-MB-435 melanoma 97.9% | SW-620 colon 105% | MCF7 breast 93.4% | HCT-116 colon 102% | HCC-2998 colon 92.7% | KM12 colon 103%

COc1cccc(-c2nc3sccn3c2-c2ccnc(NCCNC(=O)Nc3cccc(C(F)(F)F)c3)n2)c1
inactive: T-47D breast 42.9% | BT-549 breast 71.9% | MDA-MB-435 melanoma 21.5% | SW-620 colon 88.9% | MCF7 breast 54.8% | HCT-116 colon 44.6% | HCC-2998 colon 40.8% | KM12 colon 33.5%

C[C@H]1C=C(C[C@@H](O)CCCCCCCCCC[C@@H](O)[C@H]2CCC(=O)O2)C(=O)O1
inactive: T-47D breast 92.6% | BT-549 breast 112% | MDA-MB-435 melanoma 113% | SW-620 colon 99.9% | MCF7 breast 118% | HCT-116 colon 87.9% | HCC-2998 colon 97.7% | KM12 colon 105%

O=c1nc(N2CCOCC2)oc2c(-c3cccc4ccccc34)cccc12
inactive: T-47D breast 79.7% | BT-549 breast 85.3% | MDA-MB-435 melanoma 101% | SW-620 colon 97.9% | MCF7 breast 89.8% | HCT-116 colon 96.7% | HCC-2998 colon 109% | KM12 colon 87.3%

C=CCn1c(SCC(=O)Nc2ccc(C(=O)/C=C/c3cc(OC)c(OC)c(OC)c3)cc2)nnc1-c1ccc(OC)cc1
active: T-47D breast -2.4% | BT-549 breast -23.8% | MDA-MB-435 melanoma -38.1% | SW-620 colon -6.73% | MCF7 breast 0.763% | HCT-116 colon -29.4% | HCC-2998 colon -65.8% | KM12 colon -33.7%

O=C1c2ccccc2OC=C(c2ccccc2)N1CCCCN1CCCCC1
active: T-47D breast 0.353%
inactive: BT-549 breast 32.5% | MDA-MB-435 melanoma 67.4% | SW-620 colon 71.5% | MCF7 breast 38.6% | HCT-116 colon 27.2% | HCC-2998 colon 69.1% | KM12 colon 49.2%

CN(C)CCNc1nc2ccccc2c2c(=O)c3ccccc3sc12
active: MDA-MB-435 melanoma 8.44% | SW-620 colon -54% | MCF7 breast -46.9% | HCT-116 colon -9.31% | HCC-2998 colon -11.3%
inactive: T-47D breast 49% | BT-549 breast 74.4% | KM12 colon 18.5%

CC(CN(C)C)CN1c2ccccc2CCc2ccccc21 (configuration not stated)
inactive: T-47D breast 78.1% | BT-549 breast 90.7% | MDA-MB-435 melanoma 72.4% | SW-620 colon 93.3% | MCF7 breast 96.3% | HCT-116 colon 53.2% | HCC-2998 colon 54.6% | KM12 colon 106%

O=c1[nH]ccc2nc(N3CCC(O)CC3)nc(Nc3cccc(C(F)(F)F)c3)c12
active: MDA-MB-435 melanoma 7.33%
inactive: T-47D breast 61.6% | BT-549 breast 16.5% | SW-620 colon 48.9% | MCF7 breast 22.4% | HCT-116 colon 42% | HCC-2998 colon 83.8% | KM12 colon 23%

O=C(Nc1ccc(-n2ccc3c(NC(=O)c4ccccc4)ncnc32)cc1)Nc1ccc(Cl)c(C(F)(F)F)c1
active: MDA-MB-435 melanoma 7.71% | MCF7 breast -51.3% | HCT-116 colon -77.6% | KM12 colon -25.4%
inactive: T-47D breast 12% | BT-549 breast 56% | SW-620 colon 12.6% | HCC-2998 colon 30.8%

c1ccc(-c2nc3sc(C(c4ccccc4)c4ccccc4)nn3c2-c2ccccc2)cc1
inactive: T-47D breast 92.6% | BT-549 breast 96% | MDA-MB-435 melanoma 98.9% | SW-620 colon 91.6% | MCF7 breast 90.8% | HCT-116 colon 84% | HCC-2998 colon 109% | KM12 colon 96.1%

COc1ccc(C(=O)Cn2cnc3c(Nc4cc(C(=O)Nc5ccc(N6CCN(CCO)CC6)cc5)ccc4C)ncnc32)cc1
inactive: T-47D breast 91.6% | BT-549 breast 94.9% | MDA-MB-435 melanoma 105% | SW-620 colon 105% | MCF7 breast 87.1% | HCT-116 colon 97.3% | HCC-2998 colon 97.4% | KM12 colon 99.4%

NS(=O)(=O)c1ccc(Nc2nc(O)c(/C=C3\C=Nc4ccccc43)s2)cc1
inactive: T-47D breast 99.3% | BT-549 breast 108% | MDA-MB-435 melanoma 107% | SW-620 colon 99.6% | MCF7 breast 94.2% | HCT-116 colon 92.7% | HCC-2998 colon 116% | KM12 colon 95.6%

COc1ccc(/C=C2\CS(=O)(=O)C/C(=C\c3ccc(OC)cc3)C2=O)cc1
active: BT-549 breast -38.6% | MDA-MB-435 melanoma -28.8% | SW-620 colon 0.757% | MCF7 breast -15% | HCT-116 colon -83.2% | HCC-2998 colon -98% | KM12 colon -93.2%
inactive: T-47D breast 14.6%

COc1cc(-c2nc3sc(C)cn3c2/C=C2\C(=O)Nc3ccccc32)c(Br)c(OC)c1OC
inactive: T-47D breast 51.5% | BT-549 breast 14.8% | SW-620 colon 21.2% | HCT-116 colon 22% | HCC-2998 colon 97% | KM12 colon 15.1%
active: MDA-MB-435 melanoma -8.78% | MCF7 breast 1.61%

FC(F)(F)c1cccc([Si](F)(c2cccc(C(F)(F)F)c2)c2cccc(C(F)(F)F)c2)c1
inactive: T-47D breast 40.4% | BT-549 breast 64.5% | MDA-MB-435 melanoma 95% | SW-620 colon 82% | MCF7 breast 67.1% | HCT-116 colon 15.6% | HCC-2998 colon 99% | KM12 colon 74.8%

COc1ccc(Cl)cc1NC(=O)c1cc2c(n1C)-c1nc(NC(=O)C(C)(C)C)sc1CC2
inactive: T-47D breast 64.5% | BT-549 breast 94.6% | MDA-MB-435 melanoma 102% | SW-620 colon 107% | MCF7 breast 79.4% | HCT-116 colon 85.4% | HCC-2998 colon 118% | KM12 colon 94.8%

Cc1ccc2oc(=O)cc(C3C(C#N)=C(N)Oc4c3ccc3ccccc43)c2c1 (configuration not stated)
active: MDA-MB-435 melanoma 6.57%
inactive: T-47D breast 69% | BT-549 breast 70.2% | SW-620 colon 55% | MCF7 breast 42.1% | HCT-116 colon 69.2% | HCC-2998 colon 91.4% | KM12 colon 55.1%

Nc1c(C(=O)O)[nH]c(=O)[nH]c1=O
inactive: T-47D breast 104% | BT-549 breast 107% | MDA-MB-435 melanoma 108% | SW-620 colon 108% | MCF7 breast 95.6% | HCT-116 colon 96.8% | HCC-2998 colon 105% | KM12 colon 106%

CCN(CC)C(=O)C1CCN(C(=O)c2ccccc2)CC1
inactive: T-47D breast 98.4% | BT-549 breast 93.8% | MDA-MB-435 melanoma 104% | SW-620 colon 101% | MCF7 breast 96.6% | HCT-116 colon 99.2% | HCC-2998 colon 106% | KM12 colon 101%

CCCCCCCCN(CCCCCCCC)CC(O)c1cc(-c2ccccc2)nc2ccc(OC)cc12 (configuration not stated)
active: HCT-116 colon 8.32%
inactive: T-47D breast 77% | BT-549 breast 78.8% | MDA-MB-435 melanoma 60.1% | SW-620 colon 23.6% | MCF7 breast 67% | HCC-2998 colon 101% | KM12 colon 82.9%

COc1ccc2c(c1)nnc1c3cccnc3[nH]c21
active: T-47D breast 6.14% | BT-549 breast 4.75% | SW-620 colon -12.5% | MCF7 breast -43.5% | HCT-116 colon -74%
inactive: MDA-MB-435 melanoma 13.8% | HCC-2998 colon 40.6% | KM12 colon 30%
